# Screening data deposited in PubChem by several laboratories.
# In the library only some 0.5% were active in any assay of this set; here they are far more common.
# AddAB inh: growth inhibition of E. coli expressing H. pylori AddAB, primary screen, AddAB inhibitor project, absorbance | inhibition, % at 11.9 µM | hit rate 0.29% among 330,000; in the data active = inhibition above about 12%;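 note: 0% = vehicle wells of infected cells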
# E coli growth-1: E. coli growth inhibition, primary screen, OD600; Escherichia coli growth, 23 h; active compounds read low; hit rate 0.21% among 330,000; OD600 absorbance (test concentration not listed);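 active = OD600 absorbance below the run mean of sample wells minus 3.6 SD, in any replicate, cut at about 0.56 in these data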
# E coli growth-2: E. coli V3065 growth inhibition, primary screen, counter-screen for AddAB inhibitor project, absorbance, OD600; 18 h; hit rate 0.27% among 330,000; AID 449728, 2010; inhibition, % at 11.9 µM;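 active = inhibition above the campaign's mean inhibition across all tested compounds plus 3 SD, cut at about 9.9% in these data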;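 note: uninfected addAB+ strain grown without phage in ampicillin broth; 0% = DMSO wells and 100% = ciprofloxacin 0.95 µg/ml wells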
# Tat transport: E. coli Tat export inhibitors, primary screen, MC4100, TorA-mCherry reporter, fluorescence, single point. inhibition, % at 10 µM. hit rate 0.036% among 340,000. AID 488895, 2010;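 active = mean replicate inhibition at least 50% and at least half of replicates individually reaching 50%; inconclusive = only one of the two criteria met; inactive = neither criterion met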;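 note: exported cargo escapes ClpAP degradation while cytoplasmic cargo is degraded and loses fluorescence; 0% = median of neutral control wells and 100% = median of NaSCN control wells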
# phage Ecoli inh: growth loss of phage-infected E. coli, primary screen, RecBCD inhibitor project, absorbance, with phage, HTS; inhibition, % at 11.9 µM; hit rate 0.26% among 360,000; in the data active = inhibition above about 11%
# AddAB confirm: growth loss of phage-infected E. coli expressing H. pylori AddAB, confirmation, AddAB inhibitor project, absorbance, E. coli V3065, T4 phage, triplicate | shares compounds with AddAB inh | OD; T4 phage with gene 2 nonsense mutations | inhibition, % at 11.9 µM | hit rate 64% among 880 | AID 488942, 2010;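 active = mean inhibition above a set limit taken from the earlier primary screen, cut at about 13% in these data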;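 note: higher means less bacterial growth since AddAB block lets phage replicate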
# RecBCD counter: growth loss of RecBCD+ E. coli with mutant T4 phage, counter-screen for AddAB inhibitor project, absorbance, V66 E. coli | hit rate 73% among 880 | OD growth | shares compounds with AddAB inh | AID 488955, 2010 | inhibition, % at 11.9 µM;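 active = mean inhibition above the mean of solvent-only control wells plus 3 SD, cut at about 4% in these data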;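 note: optical density read after an 18 h incubation at 37 °C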
# Bact viability: bacterial viability inhibition counter-screen, confirmation, counter-screen for AddAB inhibitor project, absorbance; shares compounds with AddAB inh; absorbance (AddAB counterscreen); inhibition, % at 11.9 µM; hit rate 35% among 880; AID 488956, 2010; in the data active = inhibition above about 25%
# The depositor's hits bear a star; u = inconclusive; x = no result shown.
SMILES,AddAB inh,E coli growth-1,E coli growth-2,Tat transport,phage Ecoli inh,AddAB confirm,RecBCD counter,Bact viability
O=C(NC(c1ccc(Cl)cc1)c1c(O)ccc2ccccc12)c1ccccc1 (configuration not stated),13.7*,0.669,2.3,3.4,7.5,1.0,2.3,-1.5
COC(=O)c1ccc2c(c1O)C(=O)c1ccccc1C2=O,0.0,0.686,-3.8,-2.2,-0.1,x,x,x
C[C@H]1c2cccc(O)c2C(O)=C2C(=O)[C@]3(O)C(O)=C(C(N)=O)C(=O)[C@@H](N(C)C)[C@@H]3[C@@H](O)[C@@H]21,97.8*,x,100.0*,146.8*,x,100.7*,100.0*,100.7*
O=C(Oc1c(CN2CCOCC2)cc(Cl)c2cccnc12)c1ccccc1,-3.2,0.676,-2.2,15.9,2.7,x,x,x
Cc1cc2cc(CNS(=O)(=O)N(C)C)ccc2[nH]1,34.4*,0.785,26.1*,2.4,2.4,-1.1,-0.9,-2.9
Fc1ccc(CN2CCCN(Cc3nc(-c4ccc5c(c4)OCO5)no3)CC2)cc1,2.6,0.656,-0.1,-1.6,4.3,x,x,x
CCCCCCNCc1cccc(Br)c1,0.1,0.651,-0.9,5.9,2.5,x,x,x
Oc1ccc(/C=N/NC(=S)Nc2cccnc2)c(O)c1,15.9*,x,10.5*,2.7,4.7,8.0,11.1*,15.8
COC(=O)c1sc2ccccc2c1N,35.4*,0.699,21.2*,0.6,2.2,1.6,-0.8,-1.2
Cc1ccc(/C=C/C(=O)c2ccccc(=O)c2O)cc1C,13.3*,0.689,7.3,5.5,4.3,5.7,6.1*,5.0
CCn1cc(C(=O)O)c(=O)c2cc(F)c(N3CCNCC3)cc21,99.3*,x,99.5*,94.1*,x,103.1*,102.2*,103.4*
Cc1cc(Cl)ccc1C(O)c1ncc(-c2cccc(F)c2)[nH]1 (configuration not stated),x,x,x,x,2.5,x,x,x
COc1ccc(/C=N\NC(=S)SCN2C(=O)C3CCC(C)(C2=O)C3(C)C)cc1 (configuration not stated),8.0,x,11.1*,-5.5,4.2,x,x,x
CC(C)(C)SCCNC(=O)CN(c1ccc(F)cc1)S(C)(=O)=O,0.6,0.726,3.0,1.8,0.8,x,x,x
COc1cccc(/C=N/NC(=O)c2[nH]c(C)c(C(=O)N/N=C/c3cccc(OC)c3O)c2C)c1O,27.8*,x,27.7*,11.1,22.2*,18.1*,21.3*,13.0
O=C(CSc1ccsc1[N+](=O)[O-])NCc1ccco1,30.1*,0.681,21.3*,-8.0,7.5,51.8*,5.0*,25.7*
O=C(O)c1nnn(-c2cc(C(F)(F)F)cc(C(F)(F)F)c2)c1-c1ccccc1,18.6*,0.706,2.3,-4.8,1.0,-0.7,0.3,-1.9
CC(=O)N1CCC(C(=O)NCCOc2cccc(C)c2)CC1,2.5,0.638,0.1,-1.0,0.6,x,x,x
CC(C)CCN(C)C1CCN(C(=O)Nc2c(F)cccc2F)CC1,27.6*,0.722,4.8,-0.7,3.7,-3.4,1.1,-1.3
COc1ccc(-c2nc(Cn3c(SCc4cccc(F)c4)nc4ccncc43)c(C)o2)cc1OC,96.1*,0.725,82.5*,6.5,0.0,-3.0,-0.9,-2.0
Cc1cc(Cl)ccc1NC(=S)NCc1ccccc1Cl,15.7*,0.645,5.8,4.2,0.6,15.0*,14.8*,13.6
CCn1cc(C(=O)O)c(=O)c2cnc(N3CCN(C(=S)Nc4ccccc4Cl)CC3)nc21,97.1*,0.537,83.7*,-6.0,0.1,97.5*,-0.4,32.5*
COC(=O)[C@@]1(Cc2ccc(OC)cc2)[C@H]2c3cc(C(=O)N4CCCC4)n(Cc4ccc(Cl)c(C(F)(F)F)c4)c3C[C@H]2CN1C(=O)c1ccccc1,x,x,x,x,0.7,x,x,x
Nc1nc(Cl)nc2c1ncn2C1OC(CO)C(O)C1O (configuration not stated),x,0.673,x,x,3.9,x,x,x
